Results on 40 compounds are retold here after ChEMBL document CHEMBL3988442, “University of Dundee, Small-Polar-MMV Screening Library” (2021).

This assay concerns the target T1, Aspartate--tRNA(Asp/Asn) ligase (Mycobacterium tuberculosis (strain ATCC 25618 / H37Rv)) (UniProt P9WFW3).
T1 sequence (whole entry): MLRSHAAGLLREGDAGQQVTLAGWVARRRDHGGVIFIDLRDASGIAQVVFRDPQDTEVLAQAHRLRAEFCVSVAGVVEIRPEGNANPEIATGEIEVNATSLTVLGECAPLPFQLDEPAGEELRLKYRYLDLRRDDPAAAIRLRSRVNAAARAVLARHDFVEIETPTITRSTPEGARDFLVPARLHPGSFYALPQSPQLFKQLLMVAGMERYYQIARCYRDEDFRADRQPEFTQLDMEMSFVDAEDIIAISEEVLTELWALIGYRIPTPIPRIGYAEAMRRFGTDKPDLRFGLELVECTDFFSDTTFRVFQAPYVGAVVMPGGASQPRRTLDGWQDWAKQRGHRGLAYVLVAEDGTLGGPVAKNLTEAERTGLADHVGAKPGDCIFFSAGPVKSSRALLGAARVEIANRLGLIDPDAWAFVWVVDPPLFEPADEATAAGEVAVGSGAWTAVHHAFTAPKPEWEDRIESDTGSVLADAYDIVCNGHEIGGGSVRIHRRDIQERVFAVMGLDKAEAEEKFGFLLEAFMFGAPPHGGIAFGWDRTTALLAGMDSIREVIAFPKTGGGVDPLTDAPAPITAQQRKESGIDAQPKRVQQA
The assay is described as follows: Assay for Asp RNA synthetase-1 from Mycobacterium tuberculosis. Particulars: 30 µM. The assay is classed as functional. Details: scale not given: in the data most compounds retested in dose-response had high values.
`CCc1n[nH]c(C2CN(C(=O)c3cnns3)CCO2)n1` (stereo not given): the Percent Effect is -0.228%.
For `CC(C)(C)NC(=O)NC(=O)CNC(C)(C)c1ccc2c(c1)OCCO2`, the Percent Effect came to 0.459%.
Then `Cn1cnc2c1C(COCc1cccnc1)N(Cc1ccccn1)CC2` (stereo not given), with 2.65%.
With `CN(Cc1ccsc1)C(=O)c1cc2c([nH]c1=O)CCCC2=O` the figure was -1.51%; with `CC(C)(C)c1nc(CN2CCC(c3nc4cc(Cl)ccc4o3)CC2)no1`, -2.4%.
With `Cc1ccc(C(=O)N2CCN(Cc3nc(C(C)C)no3)CC2)c(=O)[nH]1` the figure was 2.27%; with `CCc1nccn1C1CCCN(C(=O)c2ccc3[nH]cnc3c2)C1` (stereo not given), 0.869%; with `Cc1cnc2n(c1=O)CC(C(=O)Nc1ccccc1Cl)CS2` (stereo not given), -5.41%.
Turning to `O=C(NCc1nnc2n1CCCC2)N(Cc1ccccc1F)C1CC1`, the Percent Effect is -1.44%.
Consider `CCn1cc(CN2CCC(c3nnc(CN(C)C)n3CC)CC2)cn1`, for which the Percent Effect is -2.35%.
Then `CNc1snc(C)c1C(=O)N1CCCC(n2nc(C)cc2C)C1` (stereo not given), with -8.77%; and `C[C@@H]1CN(C(=O)c2ccc(C#N)nc2)C[C@@]1(O)C1CC1`, with 0.0335%.
With `CC(=O)N1CCCC(c2ccc(Nc3nc(C)cc(C)n3)cn2)C1` (stereo not given), the Percent Effect is -1.31%.
Then `Cc1nc(CN2CCCC(N(C)CCc3ccncc3)C2)no1` (stereo not given), with 0.35%; and `Cc1ccc(N2CC3(COCCN(Cc4cccnc4)C3)OCC2=O)s1` (stereo not given), with 10.1%.
Then `CC1CCN(c2ncc3c(n2)CN(c2ccccc2)C3=O)CC1`, with 3.06%.
Then `Cc1ccc(-c2cc(C(=O)NC(C)C(=O)N3CCCCC3)on2)cc1` (stereo not given), with 2.34%; and `Cc1ccc(CN2CC[C@H]3OCC[C@@H](C(=O)NC4CC4)[C@@H]3C2)o1`, with 4.6%.
`O=C(NCCC1=CCCCC1)C1CCCN(c2ccc3nncn3n2)C1` (stereo not given): the Percent Effect is -1.84%.
Take `Cc1nnc(NC(=O)NCc2cc(F)cc(F)c2)s1`: the Percent Effect came to 4.55%.
With `O=C(NCCCN1CCOCC1)c1cc(-c2ccc3c(c2)CCO3)n[nH]1` the figure was -2.27%.
Then `Cc1ccc(NC(=O)NC(C)c2nc[nH]n2)s1` (stereo not given), with 3.94%.
With `Cc1nccn1C1CCCN(C(=O)c2cc3ccccc3[nH]2)C1` (stereo not given) the figure was 0.714%.
As for `CNc1cc(C2CCCN2Cc2ccccc2C(=O)O)ccn1` (stereo not given), the Percent Effect is -0.938%.
For the compound `CN(C)S(=O)(=O)N1CCC(Oc2ccc(C#N)cn2)CC1`, the Percent Effect turned out to be 5.76%.
With `CC(C)Oc1ncccc1CNC(=O)c1ccco1` the figure was -4.72%; with `Clc1snnc1CN1CCCC(Cn2cncn2)C1` (stereo not given), -2.43%.
With `CCc1nc(CC(=O)NCC(Cc2ccc(F)cc2)C(N)=O)cs1` (stereo not given) the figure was 1.14%; with `CC(Cn1ccnc1)NC(=O)NCCc1ccc2c(c1)OCCO2` (stereo not given), -0.516%; with `O=C(NCN1CCc2ccccc2C1)c1cnccn1`, 8.37%.
With `O=C(CCNC(=O)c1ccoc1)Nc1c(F)cccc1F` the figure was 4.76%.
Take `CN(C)C(=O)c1cccc(NC(=O)N(CCO)Cc2ccsc2)c1`: the Percent Effect is -4.93%.
With `Cc1noc(C)c1CN1CC2(CCN(C(=O)c3c[nH]cn3)C2)CC1=O` (stereo not given) the figure was 0.582%; with `O=C(CCOc1ccccc1)N1CCC(Nc2cccnn2)CC1`, 4.24%; with `O=C(NCC(Cc1cccc(F)c1)N1CCCC1=O)c1ccccc1` (stereo not given), -2.27%.
With `Cc1[nH]c(=O)[nH]c(=O)c1CN1CCCC(CCc2c(F)cccc2F)C1` (stereo not given) the figure was 0.725%; with `O=c1ccc2c(n1CCN1CCCC1)CCN(Cc1ccoc1)CC2`, -2.69%; with `COCCN1CC(C(=O)NCc2ccnc(-n3cccn3)c2)CC1=O` (stereo not given), -0.544%.
Then `Cc1cc(C(F)(F)F)nn1C(C)C(=O)Nc1ccncc1` (stereo not given), with -0.755%; and `Cc1nccc(CN2CC[C@H](Oc3cccc(F)c3)[C@@](C)(O)C2)n1`, with -0.368%.
